Compounds with a hit are over-represented: about 1.2% of the library has one in this group of screens.
RGS4-Gao reg – human RGS4-Galphao interaction regulation; P09471; Multiplexed bead flow cytometry, RGS4-Galphao binding; actives lie on both sides; binding response (% of control), % at 10 µM; 220,000 tested, 0.33% active; in the data active = binding response below about 49% or above about 150%; inactive = in between;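 also: fluorescent Galphao activated with aluminum fluoride binding bead-coupled RGS4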
RGS8-Gao reg – modulates binding of RGS8 to human Galphao | P09471 | multiplexed bead flow cytometry; actives lie on both sides | response (percent of control binding), % at 10 µM | 220,000 tested, 0.34% active; in the data active = response below about 60% or above about 140%; inactive = in between;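 also: Galphao activated as the GDP aluminium fluoride complex binding bead-coupled RGS8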
RGS7-Gao reg – modulates binding of RGS7 to human Galphao; P09471; 220,000 tested, 0.35% active; Multiplexed bead flow cytometry; actives lie on both sides; binding response (% of control), % at 10 µM; AID 1439; in the data active = binding response below about 49% or above about 150%; inconclusive = no clear call, values can overlap the other calls; inactive = in between;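 also: fluorescent Galphao held in activated GDP-AlF4 state binding bead-coupled RGS7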
RGS16-Gao – RGS16-Galphao interaction regulator (human); O15492+P09471; bead-based flow cytometry RGS16-Galphao binding, fluorescence; actives lie on both sides; binding response (% of control), % at 10 µM; 220,000 tested, 0.38% active;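 also: Galphao activated by GDP with aluminum fluoride before binding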
Target sequence (O15492 whole entry, looked up): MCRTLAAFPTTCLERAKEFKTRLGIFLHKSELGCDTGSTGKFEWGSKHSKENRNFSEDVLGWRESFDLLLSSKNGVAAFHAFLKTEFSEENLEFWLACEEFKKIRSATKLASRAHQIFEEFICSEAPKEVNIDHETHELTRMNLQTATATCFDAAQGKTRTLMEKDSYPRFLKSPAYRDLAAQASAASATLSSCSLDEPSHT
Target sequence (P09471 whole entry, looked up): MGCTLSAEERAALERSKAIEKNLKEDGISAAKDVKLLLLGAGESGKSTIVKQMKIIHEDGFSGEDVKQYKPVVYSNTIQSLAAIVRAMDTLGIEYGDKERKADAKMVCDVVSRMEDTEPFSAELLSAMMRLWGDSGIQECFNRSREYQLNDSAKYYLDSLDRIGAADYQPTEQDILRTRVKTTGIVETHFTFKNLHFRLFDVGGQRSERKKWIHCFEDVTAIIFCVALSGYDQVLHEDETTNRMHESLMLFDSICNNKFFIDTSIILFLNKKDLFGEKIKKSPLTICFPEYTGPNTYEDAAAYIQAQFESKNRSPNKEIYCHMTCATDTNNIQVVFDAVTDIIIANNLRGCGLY
Avidin bead fluor – avidin bead compound fluorescence profile | fluorescence (KMESF) at 10 µM | Avidin beads, compound fluorescence 488/530 nm, flow cytometry; hits give high values | 220,000 tested, 0.38% active | AID 1775; in the data active = fluorescence above about 47
GSH fluor – compound fluoresces at 488/530 nm on GSH beads; 190,000 tested, 0.25% active; fluorescence (KMESF) at 10 µM; AID 1776; GSH beads flow cytometry, compound fluorescence 488/530 nm; hits give high values; in the data active = fluorescence above about 89;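 also: glutathione beads carrying GST-tagged Bcl family fusion proteins plus one bare bead set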
RGS-Gao – modulates binding between human RGS4 and Galphao. shares compounds with RGS16-Gao. multiplexed bead flow cytometry, RGS–Galpha-o binding. RGS4–Galpha-o binding response, % at 10 µM. 1,600 tested, 99% active. AID 1504;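 also: fluorescently labeled Galpha-o bound to GDP with aluminium fluoride binding biotinylated RGS beads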
Biotin-avidin – biotin-avidin bead binding disruption counter-screen; shares compounds with RGS16-Gao; streptavidin beads, fluorescein-biotin binding, flow cytometry; inhibition, % at 10 µM; 1,700 tested, under 10 active;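 active = inhibition above 50%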;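 also: median green fluorescence of gated singlet beads compared with DMSO control wells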
RGS8-Gao single – RGS8-Galphao interaction regulation, single point confirmation; shares compounds with RGS16-Gao; 1,700 tested, 3% active; bead-based flow cytometry RGS8-Galphao binding, fluorescence; actives lie on both sides; binding response (% of control), % at 10 µM; AID 1836; in the data active = binding response below about 72% or above about 130%; inactive = in between;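 also: Galphao activated as GDP AlF4 complex before binding bead RGS8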
RGS7-Gao confirm – RGS7-Galphao interaction regulation, single point confirmation. shares compounds with RGS16-Gao. bead-based flow cytometry RGS7-Galphao binding; actives lie on both sides. response (percent of control binding), % at 10 µM. 1,700 tested, 7.8% active; in the data active = response below about 75% or above about 130%; inactive = in between;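 also: fluorescent Galphao activated with GDP and aluminum fluoride binding bead-coupled RGS7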
RGS16-Gao single – RGS16-Galphao interaction regulation, single point confirmation | shares compounds with RGS16-Gao | bead-based flow cytometry, RGS16-Galphao binding; actives lie on both sides | response (% of control binding), % at 10 µM | 1,700 tested, 4% active | AID 1838; in the data active = response below about 74% or above about 130%; inactive = in between;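 also: Galphao activated as the GDP aluminium fluoride complex binding bead-coupled RGS16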
RGS4-Gao confirm – RGS4-Galphao interaction regulation, single point confirmation; RGS4-Galphao binding, multiplexed bead flow cytometry; actives lie on both sides; 1,700 tested, 4% active; binding response (% of control), % at 10 µM; shares compounds with RGS16-Gao; in the data active = binding response below about 74% or above about 130%; inactive = in between
RGS19-Gao single – RGS19-Galphao interaction regulation, single point confirmation | shares compounds with RGS16-Gao | bead-based flow cytometry RGS19-Galphao binding; actives lie on both sides | response (percent of control binding), % at 10 µM | 1,700 tested, 5% active | AID 1841; in the data active = response below about 50% or above about 160%; inactive = in between
Large screens that a line does not name were inactive (follow-up assays come after a bar, where shown); [ ] = remark or other dose. Unless noted, no rule for the calls is given here.

O=C(CCc1ccccc1)NNC(=O)c1ccc(NC(=O)c2ccccc2)cc1	RGS16-Gao 2.7 | RGS-Gao 82 | Biotin-avidin inactive | RGS8-Gao single inactive | RGS7-Gao confirm inactive | RGS16-Gao single inactive | RGS4-Gao confirm inactive | RGS19-Gao single inactive
COc1ccc(C(CC(=O)O)NS(=O)(=O)c2ccc(C)cc2)cc1 (stereo unspecified)	none
COc1ccc(NC(=S)NCCc2ccccc2)c(OC)c1	none
Cc1ccc(OCC(=O)N/N=C/C=C/c2ccco2)cc1C	RGS8-Gao reg 60, RGS16-Gao 3.6 | RGS-Gao 67 | Biotin-avidin inactive | RGS8-Gao single inactive | RGS7-Gao confirm inactive | RGS16-Gao single inactive | RGS4-Gao confirm inactive | RGS19-Gao single inactive
Cc1cc(CN(C)Cc2c(C(=O)N3CCCCCCC3)nc3ccc(Cl)cn23)n[nH]1	none
Cc1ccc(C(=O)NC2CCc3ccccc3C2=O)cc1 (stereo unspecified)	none
CSc1ccc(S(=O)(=O)N(CC(=O)NN=C2CCN(C)CC2)c2ccc(C)cc2)cc1	RGS7-Gao reg 174[activator], Avidin bead fluor 63 | RGS-Gao 112 | Biotin-avidin inactive | RGS8-Gao single inactive | RGS7-Gao confirm 125[activator] | RGS16-Gao single inactive | RGS4-Gao confirm inactive | RGS19-Gao single 195[activator]
CCCNC(=O)c1ccc(CN2CCc3ccccc3C2)cc1	RGS4-Gao reg 16, RGS8-Gao reg 34, RGS7-Gao reg 22, RGS16-Gao 21 | Biotin-avidin inactive | RGS8-Gao single inactive | RGS7-Gao confirm inactive | RGS16-Gao single inactive | RGS4-Gao confirm inactive | RGS19-Gao single inactive
O=C(c1cc([N+](=O)[O-])ccc1N1CCOCC1)N1CCCC1	RGS16-Gao 16.2 | RGS-Gao 84.5 | Biotin-avidin inactive | RGS8-Gao single inactive | RGS7-Gao confirm inactive | RGS16-Gao single inactive | RGS4-Gao confirm inactive | RGS19-Gao single inactive
Cc1ccc(OCc2nnc(SCC(=O)Nc3ccc4c(c3)OCO4)n2C)cc1	none
COc1ccccc1-c1c(C)nn2c(N3CCC(C)CC3)cc(C)nc12	RGS4-Gao reg 17, RGS8-Gao reg 22, RGS7-Gao reg inconclusive, RGS16-Gao 11 (no result: GSH fluor) | Biotin-avidin inactive | RGS8-Gao single inactive | RGS7-Gao confirm inactive | RGS16-Gao single inactive | RGS4-Gao confirm inactive | RGS19-Gao single inactive
CCN(CC)S(=O)(=O)c1cc(C(=O)Oc2cccc(-c3cnc4ccccc4n3)c2)ccc1Br	RGS4-Gao reg -29.9, RGS8-Gao reg 11.4, RGS7-Gao reg -8.5, RGS16-Gao -28.6 | Biotin-avidin inactive | RGS8-Gao single inactive | RGS7-Gao confirm inactive | RGS16-Gao single inactive | RGS4-Gao confirm inactive | RGS19-Gao single inactive
O=C(C(Cc1ccccc1)n1cccc1)N1CCN(Cc2ccccc2)CC1 (stereo unspecified)	RGS8-Gao reg 144[activator] | RGS-Gao 113 | Biotin-avidin inactive | RGS8-Gao single inactive | RGS7-Gao confirm inactive | RGS16-Gao single inactive | RGS4-Gao confirm inactive | RGS19-Gao single inactive
COC(=O)/C(=C\Nc1ccc(Cl)cc1Cl)NC(=O)c1ccc(OC)cc1	RGS7-Gao reg inconclusive (no result: GSH fluor)
